In ChEMBL document CHEMBL3433997, “St. Jude Leishmania screening dataset” (2016):

What was measured:
Type in all cases: functional
[1] = target: Solute carrier family 2, facilitated glucose transporter member 1 (Homo sapiens) (UniProt P11166); assay: ST_JUDE_LEISH: Cytotoxicity at 2uM final concentration against transgenic Leishmania Mexicana promastigotes LmGLUT1 that are glucose transport deficient and complemented with the human glucose transporter GLUT1. Activity is measured by DNA content using SYBR green in vitro
Chain of Solute carrier family 2, facilitated glucose transporter member 1 (Homo sapiens) (P11166 whole entry): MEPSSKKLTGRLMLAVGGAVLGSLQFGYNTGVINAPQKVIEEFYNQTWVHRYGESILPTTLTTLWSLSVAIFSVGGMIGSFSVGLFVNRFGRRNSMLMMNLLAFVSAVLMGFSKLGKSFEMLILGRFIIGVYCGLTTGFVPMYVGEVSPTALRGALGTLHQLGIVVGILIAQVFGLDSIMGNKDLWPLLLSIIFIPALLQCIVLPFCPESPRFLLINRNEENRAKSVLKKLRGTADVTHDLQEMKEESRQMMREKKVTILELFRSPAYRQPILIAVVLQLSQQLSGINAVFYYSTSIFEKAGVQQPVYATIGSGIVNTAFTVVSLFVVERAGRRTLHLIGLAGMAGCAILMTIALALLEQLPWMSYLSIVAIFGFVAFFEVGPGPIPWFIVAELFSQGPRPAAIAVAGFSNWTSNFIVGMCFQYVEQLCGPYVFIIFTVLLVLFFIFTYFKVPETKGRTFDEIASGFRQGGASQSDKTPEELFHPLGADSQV

[2] = target: Hexose transporter 1 (Plasmodium falciparum) (UniProt O97467); assay: ST_JUDE_LEISH: Cytotoxicity at 2uM final concentration against transgenic Leishmania Mexicana promastigotes LmPfHT that are glucose transport deficient and complemented with the Plasmodium falciparum hexose transporter. Activity is measured by DNA content using SYBR green in vitro
[3] = target: Glucose transporter (Leishmania mexicana) (UniProt O61059); assay: ST_JUDE_LEISH: Cytotoxicity at 2uM final concentration against transgenic Leishmania Mexicana promastigotes LmGT2 that are glucose transport deficient and complemented with the L. Mexicana glucose transporter 2. Activity is measured by DNA content using SYBR green in vitro

SMILES	inhibition [1] [%]	inhibition [2] [%]	inhibition [3] [%]
CC(C)CCNCc1ccc(OCc2cccc(COc3ccc(CNCCC(C)C)cc3I)c2)c(I)c1	0.58	-0.4	-0.23
O=C(Nc1ccc(-c2nc3ccccc3[nH]2)cc1)c1ccc(N2CCCC2)c([N+](=O)[O-])c1	0.71	2.01	1.2
S=c1nc(-c2ccccc2)n2ccsc2n1	1.86	2	2.44
CCCn1c(Sc2ccc(C#N)c([N+](=O)[O-])c2)nnc1-c1ccc(Cl)cc1	2.12	3.28	2.23
CCCCCCN1CCC(NCc2cccc(C(F)(F)F)c2)CC1	9.06	12.2	6.27
O=C(NC1CCN(Cc2ccccc2O)C1)c1cccc(C(F)(F)F)c1 (centres undefined)	0.25	0.49	-9.49
Cc1ccccc1C1CCN(C2CCC(NC(=O)/C=C/c3ccc(C#N)cc3)CC2)CC1 (centres undefined)	3.43	4.49	5.03
Cc1c(-c2ccc(C(=O)NC3CC(C)(C)NC(C)(C)C3)cc2)[nH]c2cc(Cl)c(Cl)cc12	10.9	8.08	13.8
CN1CCOc2ccc(Nc3nnc(-c4cccc(-c5cccnc5)c4)o3)cc2C1	3.12	2.67	1.35
COc1ccc2nccc([C@@H](O)CN3CCC(NCc4cc5oc(=O)[nH]c5cc4F)CC3)c2c1	0.09	0.65	2.44
Cc1cc(NCCCCCCNc2cc(C)nc3c(C)cccc23)c2cccc(C)c2n1	3.76	7.91	0.85
CCc1cc2c3c(N)nc(N)nc3ccc2n1C(C)(C)C	96	94.4	78.4
O=C(NCCN1CCCC1)N1CCCN(c2ncnc3cc(-c4ccc(F)cc4)sc23)CC1	-1.05	-2.33	4.44
